Reference: PubChem BioAssay (NCATS)
Records with an inconclusive call do not appear. Activity calls are given as the source filed them. Unless noted, calls come from the whole dose curve; as a rule, active = well fitted curve in either direction with a large enough effect (not every such curve was filed as active); inconclusive = small, poorly fitted or top-dose-only effect, or another doubt; inactive = flat fitted curve, though single readings scatter.

Columns and labels:
[1] = target: Lysosomal acid glucosylceramidase (Homo sapiens) (UniProt P04062); assay: Glucocerebrosidase-p2 (AID 348; in the data active = potency below about 10 µM; note: potency is the fitted concentration of half-maximal effect); details: purified GBA, blue fluorogenic substrate, 40 min
Summary of the method: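 Normal human glucocerebrosidase (0.2 nM) with blue fluorogenic substrate (80 uM final) in citrate/phosphate pH 5.9 with 10mM sodium taurocholate, 0.01% tween-20; 40 min RT, NaOH/glycine stop; fluorescence Ex 365/Em 440; AC50 from a titration from 0.6 nM upwards.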

[2] = AP1 Signaling Pathway (AID 357); details: ME-180 AP-1-bla reporter, EGF-induced, beta-lactamase ratio, 5 h; at 7.69 µM (top of the series) unless noted; note: % is set by controls: 0 for no effect and ±100 for the full control effect
Summary of the method: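 AP-1-bla ME-180 cells with beta-lactamase reporter under AP-1 response element, stimulated with EC50 EGF; compounds titrated, 5 hours at 37 degrees Celsius. CCF4 read at 460/530 nm ratio; positive and negative modulators judged by AC50.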

[3] = Stat Signaling Pathway (AID 446); details: ME-180 SIE beta-lactamase reporter, IL-6 stimulated, 5 h; at 7.69 µM (top of the series) unless noted;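 note: ME-180 cervical cancer cells given 40 pM IL-6 alongside compound; SIE-controlled beta-lactamase reporter measured as 460/530 nm FRET emission ratio; % is set by controls: 0 for no effect and ±100 for the full control effect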
Summary of the method: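 Normalization used AC90 stimulation (300 pM IL-6) and AC90 inhibition (125 nM pan-JAK inhibitor at 40 pM IL-6). The underlying signal is SIE-driven beta-lactamase in ME-180 cells after 5 h IL-6 exposure with compound.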

[4] = target: Glucocorticoid receptor (Homo sapiens) (UniProt P04150); assay: GR-GFP Redistribution (AID 450;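 active = compounds whose dose series gives a full or clear partial fitted curve of increased nuclear translocation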; note: potency is the fitted concentration of half-maximal effect); details: U2OS GR-GFP nuclear translocation, laser cytometry, 2 h
[5] = target: Glucocorticoid receptor (Homo sapiens) (UniProt P04150); assay: GR-EFC Redistribution (AID 451; calls by dose curve; note: potency is the fitted concentration of half-maximal effect); details: CHO-K1 GR-EFC translocation, beta-gal luminescence, 2 h
Summary of the method: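 CHO-K1 cells expressing nuclear EA and GR-ED fragments of b-gal; compounds titrated up to 46 uM final, 2 h at 37 C. GR nuclear translocation read as complemented b-gal luminescence after 1 h RT detection.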

[6] = target: Mitogen-activated protein kinase 10 (Mus musculus) (UniProt Q61831); assay: JNK3 AlphaScreen Assay (AID 530); details: JNK3 lysate, c-Jun phosphorylation; series mostly up to 11.4 µM;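 note: kinase came from lysate of stimulated human HepG2 cells; signal reports phosphorylation of biotinylated GST-cJun 1-79 at Ser73 with 10 µM ATP; % is set by controls: 0 for no effect and ±100 for the full control effect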
Summary of the method: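 HepG2 lysate (IL-1b/TNFa pre-activated) + biotin-GST-cJun 1-79 + anti-pSer73 cJun; cpd titration, 15 min RT; ATP 10 uM start; Tris pH 7.6, MgCl2, DTT, vanadate; beads in EDTA buffer; AlphaScreen.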

[7] = target: Cytochrome P450 2C19 (Homo sapiens) (UniProt P33261); assay: qHTS Assay for Inhibitors and Substrates of Cytochrome P450 2C19 (AID 899; active = well fitted curve in the direction sought with a large enough effect; an effect the other way counts as inactive or inconclusive; note: nearly all actives have a fitted effect of over 60% in size; note: potency is the fitted concentration of half-maximal effect); details: recombinant CYP2C19, luciferin-H EGE luminescence; series mostly up to 11.4 µM
Summary of the method: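 5 nM human CYP2C19 with 10uM Luciferin-H EGE (at KM) in 50mM KPO4, compound preincubated 10 min at 37C, then NADPH regeneration for 60 min at 37C. Luciferin read by luminescence after detection reagent; normalized to 57uM ketoconazole as full inhibition.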

[8] = target: Cytochrome P450 1A2 (Homo sapiens) (UniProt P05177); assay: p450-cyp1a2 (AID 410; calls by dose curve; note: potency is the fitted concentration of half-maximal effect;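 for activity change, negative = inhibition: -100% = full effect of reference inhibitor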); details: recombinant CYP1A2, luciferin-ME demethylation, luminescence; series mostly up to 11.4 µM
Summary of the method: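 Read-out is luminescence from luciferin produced by CYP1A2 demethylation of Luciferin-ME (100uM, at Km). Detection reagent stopped the 60 min NADPH-dependent reaction; signals were normalized to 57 uM furafylline.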

[9] = NFAT Signaling Pathway (AID 444); details: Jurkat NFAT-bla M1, carbachol, beta-lactamase ratio, 5 h; at 7.69 µM (top of the series) unless noted;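 note: carbachol stimulus at about its EC50 of 1 µM final; % is set by controls: 0 for no effect and ±100 for the full control effect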
Summary of the method: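 Jurkat cells with NFAT-driven β-lactamase reporter and co-expressed M1 receptor, stimulated with carbachol (final 1 uM, ~EC50), compound titration, 5 h at 37 °C. CCF4 loaded 1 h at RT; 460/530 nm ratio gave %activity and AC50.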

[10] = target: 3',5'-cyclic-AMP phosphodiesterase 4B (Homo sapiens) (UniProt Q07343); assay: qHTS Assay for Inhibitors of PDE-IV (AID 607; active = well fitted activation curve with a large enough effect in the main read-out, with a control signal flat, not every such curve was filed as active; note: % of control where 0% means no effect); details: HEK293 ACTOne CNG channel cells, membrane potential fluorescence; series mostly up to 22.9 µM
Summary of the method: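 HEK293 ACTOne cells with CNG channel (1000/well), endogenous PDE4; membrane potential dye, compounds up to 22.9 uM final. Fluorescence Ex 535/Em 590; RO 20-1724 (100 uM final) as reference.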

[11] = target: Cytochrome P450 3A4 (Homo sapiens) (UniProt P08684); assay: qHTS Assay for Inhibitors and Substrates of Cytochrome P450 3A4 (AID 884; active = well fitted curve in the direction sought with a large enough effect; an effect the other way counts as inactive or inconclusive; note: nearly all actives have a fitted effect of over 50% in size; note: potency is the fitted concentration of half-maximal effect); details: recombinant CYP3A4, Luciferin-PPXE luminescence; series mostly up to 57.1 µM
Summary of the method: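 Luminescent readout of luciferin produced by CYP3A4 (20 nM) dealkylation of Luciferin-PPXE, 25 uM (its KM). NADPH-driven reaction ran 60 min at RT after 10 min compound preincubation; data scaled to 57 uM ketoconazole as 100% inhibition.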

[12] = qHTS Assay for Identification of Small Molecule Agonists for Hypoxia Response Element Signaling Pathway (AID 914; active = well fitted activation curve with a large enough effect in the signal ratio, with a control signal flat, not every such curve was filed as active; the % refers to the signal ratio; note: % of control where 0% means no effect); details: ME-180 (cervical carcinoma) HRE-bla reporter, beta-lactamase ratio, CoCl2, 17 h; activation: hits give high values
Summary of the method: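 Read-out: CCF4 FRET ratio of 460nm to 530nm emission (excitation 405nm) after 2.5 hours at room temperature, taken from HRE-bla ME-180 cells that had been exposed to compound and EC50 CoCl2 for 17 hours.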

[13] = target: Cytochrome P450 3A4 (Homo sapiens) (UniProt P08684); assay: qHTS Assay for Activators of Cytochrome P450 3A4 (AID 885; active = well fitted curve in the direction sought with a large enough effect; an effect the other way counts as inactive or inconclusive; note: nearly all actives have a fitted effect of over 65% in size); details: recombinant CYP3A4, Luciferin-PPXE luminescence, 60 min; series mostly up to 11.4 µM
Summary of the method: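 Human CYP3A4 dealkylates Luciferin-PPXE to luciferin, which luciferase detection converts to light. Substrate was at its KM (25uM), buffer 200mM KPO4, reaction 60 min at RT.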

[14] = target: Cytochrome P450 2D6 (Homo sapiens) (UniProt P10635); assay: qHTS Assay for Inhibitors and Substrates of Cytochrome P450 2D6 (AID 891; active = well fitted curve in the direction sought with a large enough effect; an effect the other way counts as inactive or inconclusive; note: potency is the fitted concentration of half-maximal effect; nearly all actives have a fitted effect of over 60% in size); details: recombinant CYP2D6, luciferin-ME EGE luminescence; series mostly up to 11.4 µM
Summary of the method: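 Luminescent read-out of luciferin formed by 5 nM human CYP2D6 demethylating 30 uM Luciferin-ME EGE (Km level) over 60 min at room temperature after NADPH regeneration addition. Data normalized to full inhibition by 1.43 uM quinidine.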

[15] = target: Cytochrome P450 2C9 (Homo sapiens) (UniProt P11712); assay: qHTS Assay for Inhibitors and Substrates of Cytochrome P450 2C9 (AID 883; active = well fitted curve in the direction sought with a large enough effect; an effect the other way counts as inactive or inconclusive; note: nearly all actives have a fitted effect of over 60% in size; note: potency is the fitted concentration of half-maximal effect); details: recombinant CYP2C9, luciferin-H luminescence, 60 min; series mostly up to 11.4 µM
Summary of the method: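 Human CYP2C9 (10nM) with Luciferin-H at 100uM (its KM) in 25mM KPO4; compound preincubated 10 min at 37C, then NADPH regeneration for 60 min at 37C. Luciferin read by luminescence after detection reagent; normalized to 57uM sulphaphenazole as full inhibition.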

Cytochrome P450 1A2 (Homo sapiens), sequence (P05177 whole entry, looked up): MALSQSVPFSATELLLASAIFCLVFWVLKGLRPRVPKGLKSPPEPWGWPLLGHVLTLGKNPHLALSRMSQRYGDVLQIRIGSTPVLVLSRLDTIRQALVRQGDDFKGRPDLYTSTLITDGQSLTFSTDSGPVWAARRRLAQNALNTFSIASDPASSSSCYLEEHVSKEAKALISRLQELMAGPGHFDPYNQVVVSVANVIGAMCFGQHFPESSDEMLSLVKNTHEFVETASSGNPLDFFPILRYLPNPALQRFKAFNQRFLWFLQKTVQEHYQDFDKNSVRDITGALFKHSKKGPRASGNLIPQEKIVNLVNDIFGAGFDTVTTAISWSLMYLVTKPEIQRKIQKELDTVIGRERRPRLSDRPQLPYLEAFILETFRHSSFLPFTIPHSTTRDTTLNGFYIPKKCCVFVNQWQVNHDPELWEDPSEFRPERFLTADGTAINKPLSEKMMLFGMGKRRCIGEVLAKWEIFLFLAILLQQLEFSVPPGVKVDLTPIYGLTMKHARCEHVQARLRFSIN
Cytochrome P450 2C19 (Homo sapiens), sequence (P33261 whole entry, looked up): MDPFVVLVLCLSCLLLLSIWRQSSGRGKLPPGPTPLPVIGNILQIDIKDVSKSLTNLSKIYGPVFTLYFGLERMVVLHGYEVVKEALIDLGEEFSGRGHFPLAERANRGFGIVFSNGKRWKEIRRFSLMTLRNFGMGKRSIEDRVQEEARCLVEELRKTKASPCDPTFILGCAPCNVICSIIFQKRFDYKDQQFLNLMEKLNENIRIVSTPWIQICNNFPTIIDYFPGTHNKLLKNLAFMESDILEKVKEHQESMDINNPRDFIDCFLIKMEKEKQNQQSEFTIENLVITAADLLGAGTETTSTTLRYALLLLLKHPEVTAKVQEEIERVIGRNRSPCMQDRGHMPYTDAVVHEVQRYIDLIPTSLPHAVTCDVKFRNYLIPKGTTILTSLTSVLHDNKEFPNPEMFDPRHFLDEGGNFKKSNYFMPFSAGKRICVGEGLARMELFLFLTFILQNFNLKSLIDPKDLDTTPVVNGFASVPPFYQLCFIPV
Lysosomal acid glucosylceramidase (Homo sapiens), sequence (P04062 whole entry, looked up): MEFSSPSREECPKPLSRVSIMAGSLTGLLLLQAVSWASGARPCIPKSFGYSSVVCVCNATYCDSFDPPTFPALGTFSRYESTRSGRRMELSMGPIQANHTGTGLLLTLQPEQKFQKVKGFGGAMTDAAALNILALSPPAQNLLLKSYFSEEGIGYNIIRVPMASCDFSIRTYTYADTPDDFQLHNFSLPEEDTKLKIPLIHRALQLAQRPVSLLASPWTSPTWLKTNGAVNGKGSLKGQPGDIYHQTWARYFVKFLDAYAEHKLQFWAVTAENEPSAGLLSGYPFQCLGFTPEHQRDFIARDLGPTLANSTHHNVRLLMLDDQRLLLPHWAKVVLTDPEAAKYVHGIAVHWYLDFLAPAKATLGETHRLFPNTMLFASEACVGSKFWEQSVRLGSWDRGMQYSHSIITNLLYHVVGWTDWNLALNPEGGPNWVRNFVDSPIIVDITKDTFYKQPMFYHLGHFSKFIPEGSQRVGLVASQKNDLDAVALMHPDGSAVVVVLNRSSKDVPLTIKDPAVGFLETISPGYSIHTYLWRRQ
Cytochrome P450 3A4 (Homo sapiens), sequence (P08684 whole entry, looked up): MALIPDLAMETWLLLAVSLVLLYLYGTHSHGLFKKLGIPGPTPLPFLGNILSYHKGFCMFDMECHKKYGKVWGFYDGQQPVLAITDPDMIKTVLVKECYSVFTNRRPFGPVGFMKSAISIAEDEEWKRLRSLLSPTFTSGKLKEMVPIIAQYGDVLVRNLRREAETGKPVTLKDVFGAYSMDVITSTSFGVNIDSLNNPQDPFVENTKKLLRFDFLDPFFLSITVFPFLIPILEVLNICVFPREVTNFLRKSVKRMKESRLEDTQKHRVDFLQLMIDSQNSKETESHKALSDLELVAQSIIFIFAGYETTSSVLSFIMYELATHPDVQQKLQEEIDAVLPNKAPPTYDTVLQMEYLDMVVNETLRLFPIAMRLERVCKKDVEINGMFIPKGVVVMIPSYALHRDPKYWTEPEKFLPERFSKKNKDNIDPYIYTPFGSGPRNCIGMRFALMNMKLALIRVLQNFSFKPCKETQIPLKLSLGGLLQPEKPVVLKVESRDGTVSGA
Cytochrome P450 2D6 (Homo sapiens), sequence (P10635 whole entry, looked up): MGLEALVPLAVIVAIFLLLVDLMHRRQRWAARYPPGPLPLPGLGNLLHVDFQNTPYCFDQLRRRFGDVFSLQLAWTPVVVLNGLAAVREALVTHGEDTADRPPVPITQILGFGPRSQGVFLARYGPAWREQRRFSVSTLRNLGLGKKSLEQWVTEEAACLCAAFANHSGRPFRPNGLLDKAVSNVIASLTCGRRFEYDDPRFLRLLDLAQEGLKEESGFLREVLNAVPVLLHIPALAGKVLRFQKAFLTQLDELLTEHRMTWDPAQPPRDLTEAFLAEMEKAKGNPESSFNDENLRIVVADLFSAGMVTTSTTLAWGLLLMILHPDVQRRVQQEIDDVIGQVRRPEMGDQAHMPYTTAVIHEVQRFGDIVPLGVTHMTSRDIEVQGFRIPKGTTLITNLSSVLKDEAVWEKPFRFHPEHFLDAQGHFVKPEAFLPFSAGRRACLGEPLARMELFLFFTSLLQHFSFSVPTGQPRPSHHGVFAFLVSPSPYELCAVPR
3',5'-cyclic-AMP phosphodiesterase 4B (Homo sapiens), sequence (Q07343 whole entry, looked up): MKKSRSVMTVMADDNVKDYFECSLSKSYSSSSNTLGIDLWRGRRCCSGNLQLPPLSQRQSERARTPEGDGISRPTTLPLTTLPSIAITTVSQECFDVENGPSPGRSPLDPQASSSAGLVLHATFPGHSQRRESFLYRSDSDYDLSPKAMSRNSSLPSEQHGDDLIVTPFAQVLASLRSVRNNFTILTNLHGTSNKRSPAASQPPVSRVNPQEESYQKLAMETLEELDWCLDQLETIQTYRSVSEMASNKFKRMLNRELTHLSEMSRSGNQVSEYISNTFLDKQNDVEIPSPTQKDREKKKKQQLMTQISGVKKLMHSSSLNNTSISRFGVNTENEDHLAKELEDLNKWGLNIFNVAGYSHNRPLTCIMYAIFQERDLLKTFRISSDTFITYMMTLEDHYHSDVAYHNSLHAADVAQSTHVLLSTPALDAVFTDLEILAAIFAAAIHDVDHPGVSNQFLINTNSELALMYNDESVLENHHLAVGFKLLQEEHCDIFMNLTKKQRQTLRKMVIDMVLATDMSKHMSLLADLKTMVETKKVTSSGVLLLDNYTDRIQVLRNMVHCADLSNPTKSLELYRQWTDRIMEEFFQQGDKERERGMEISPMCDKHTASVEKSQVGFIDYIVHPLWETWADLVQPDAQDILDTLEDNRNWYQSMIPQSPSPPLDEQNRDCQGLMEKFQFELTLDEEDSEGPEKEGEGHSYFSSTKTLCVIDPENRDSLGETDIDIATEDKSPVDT
Glucocorticoid receptor (Homo sapiens), sequence (P04150 whole entry, looked up, the tested form may be a part): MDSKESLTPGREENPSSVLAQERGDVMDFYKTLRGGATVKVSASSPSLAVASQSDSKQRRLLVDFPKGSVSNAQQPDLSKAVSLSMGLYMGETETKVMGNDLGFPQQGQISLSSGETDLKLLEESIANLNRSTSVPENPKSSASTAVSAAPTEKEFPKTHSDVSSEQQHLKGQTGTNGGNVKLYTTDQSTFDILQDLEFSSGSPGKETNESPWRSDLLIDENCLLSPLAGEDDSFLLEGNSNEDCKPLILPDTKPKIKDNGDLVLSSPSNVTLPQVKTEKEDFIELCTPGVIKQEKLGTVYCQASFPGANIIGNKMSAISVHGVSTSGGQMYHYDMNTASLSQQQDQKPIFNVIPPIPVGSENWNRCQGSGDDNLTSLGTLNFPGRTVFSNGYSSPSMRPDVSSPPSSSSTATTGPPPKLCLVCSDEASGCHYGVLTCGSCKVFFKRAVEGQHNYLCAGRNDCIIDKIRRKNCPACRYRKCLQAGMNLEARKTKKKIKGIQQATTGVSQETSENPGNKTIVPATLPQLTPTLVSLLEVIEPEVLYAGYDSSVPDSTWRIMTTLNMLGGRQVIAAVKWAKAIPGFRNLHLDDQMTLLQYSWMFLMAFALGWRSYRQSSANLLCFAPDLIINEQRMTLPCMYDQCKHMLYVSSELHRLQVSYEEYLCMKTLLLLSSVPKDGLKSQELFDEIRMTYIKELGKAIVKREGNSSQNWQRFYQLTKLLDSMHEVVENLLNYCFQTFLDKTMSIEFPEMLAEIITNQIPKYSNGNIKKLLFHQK
Cytochrome P450 2C9 (Homo sapiens), sequence (P11712 whole entry, looked up): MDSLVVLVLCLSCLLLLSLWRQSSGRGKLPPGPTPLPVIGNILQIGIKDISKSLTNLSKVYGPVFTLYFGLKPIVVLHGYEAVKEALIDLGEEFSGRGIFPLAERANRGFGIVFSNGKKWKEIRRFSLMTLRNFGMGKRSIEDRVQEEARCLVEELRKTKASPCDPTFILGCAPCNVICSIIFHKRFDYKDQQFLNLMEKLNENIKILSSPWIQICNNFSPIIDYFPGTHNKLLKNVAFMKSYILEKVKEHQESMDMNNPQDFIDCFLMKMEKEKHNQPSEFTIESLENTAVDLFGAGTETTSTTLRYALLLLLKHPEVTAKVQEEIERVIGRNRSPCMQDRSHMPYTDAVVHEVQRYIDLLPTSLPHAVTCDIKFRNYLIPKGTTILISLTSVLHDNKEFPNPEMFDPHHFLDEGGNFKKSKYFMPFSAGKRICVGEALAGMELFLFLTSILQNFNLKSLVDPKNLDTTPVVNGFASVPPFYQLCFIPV

O=C(O)CC[P+](c1ccccc1)(c1ccccc1)c1ccccc1
inactive: Potency [1] > 11.4 µM | activity change, negative = inhibition [2] 2.51% | activity, negative = inhibition [3] 4.75% | Potency [4] > 46 µM | Potency [5] > 9.22 µM | Potency [6] | Potency [7]

CN(C)Cc1cc(O)c(O)c(CN(C)C)c1
inactive: Potency [1] > 11.4 µM | Potency [8] | activity change, negative = inhibition [9] 3.49% | activity, negative = inhibition [3] 2.92% | Potency [4] > 46 µM | Potency [5] > 9.22 µM | Potency [6] | Potency [10]

CN(C)Cc1cc(C(F)(F)F)ccc1C(O)(c1ccccc1)c1ccccc1
inactive: Potency [1] > 11.4 µM | activity change, negative = inhibition [2] 19.8% | activity, negative = inhibition [3] 9.65% | Potency [4] > 46 µM | Potency [5] > 9.22 µM | Potency [6] | Potency [10] | activation [12] 25.7%
active: Potency [11] 0.794 µM

O=C1Oc2ccccc2C(=O)/C1=C\N1C(=O)N/C(=C\c2ccccc2O)C1=O
inactive: Potency [1] > 11.4 µM | activity change, negative = inhibition [9] -7.15% | activity, negative = inhibition [3] -25.4% | Potency [4] > 46 µM | Potency [5] > 9.22 µM | Potency [6] | Potency [10] | Potency [13]
active: Potency [8] 0.316 µM

CCC1=C(C[C@H]2NCCc3ccccc32)C[C@@H]2c3cc(OC)c(OC)cc3CCN2C1
inactive: Potency [1] > 11.4 µM | Potency [8] | activity, negative = inhibition [3] -23.5% | Potency [4] > 46 µM | Potency [5] > 9.22 µM | Potency [6] | Potency [10]

CN(C)CCCN1c2ccc3ccccc3c2Sc2cccc(Cl)c21
inactive: Potency [1] > 11.4 µM | activity change, negative = inhibition [9] 1.06% | activity, negative = inhibition [3] 2.06% | Potency [4] > 46 µM | Potency [5] > 9.22 µM | Potency [6] | Potency [10]
active: Potency [8] 1 µM | Potency [14] 0.501 µM

Cc1nnc(S(=O)(=O)c2ccc(N=Nc3c(N)nc(N)nc3N)cc2)s1
inactive: Potency [1] > 11.4 µM | activity change, negative = inhibition [8] -10.2% [at 2.29 µM] | activity change, negative = inhibition [9] 7.42% | activity, negative = inhibition [3] -3.59% | Potency [4] > 46 µM | Potency [5] > 9.22 µM | Potency [6] | Potency [10]

Cn1c(=S)c2[nH]c(SCCCc3ccccc3)nc2n(C)c1=O
inactive: Potency [1] > 11.4 µM | activity change, negative = inhibition [9] 3.04% | activity, negative = inhibition [3] -23.2% | Potency [4] > 46 µM | Potency [5] > 9.22 µM | Potency [6] | Potency [10]
active: Potency [8] 3.16 µM

CCN(CC)CCN1c2ccccc2Sc2ccc3ccccc3c21
inactive: Potency [1] > 11.4 µM | activity, negative = inhibition [3] 4.26% | Potency [4] > 46 µM | Potency [5] > 9.22 µM | Potency [6] | Potency [10]
active: Potency [8] 3.98 µM | Potency [14] 0.631 µM

CSc1ccc2c(c1)N(CCCN(C)C)c1ccccc1S2
inactive: Potency [1] > 11.4 µM | activity, negative = inhibition [3] 2.23% | Potency [4] > 46 µM | Potency [5] > 9.22 µM | Potency [6] | Potency [10]
active: Potency [8] 1.26 µM | Potency [14] 0.501 µM

N#Cc1c(NC(=O)C(F)(F)F)sc2c3c(=O)c4ccccc4c(=O)c=3oc3ccccc3c12
inactive: Potency [1] > 11.4 µM | activity change, negative = inhibition [9] 13.7% | activity, negative = inhibition [3] 0.0272% | Potency [4] > 46 µM | Potency [5] > 9.22 µM | Potency [6] | Potency [13]
active: Potency [8] 1 µM | Potency [15] 0.0501 µM | Potency [7] 0.501 µM

O=C1c2ccccc2C(O)(O)[C@@]1(O)[C@]1(O)C(=O)c2ccccc2C1(O)O
inactive: Potency [1] > 11.4 µM | activity change, negative = inhibition [8] -7.5% [at 2.29 µM] | activity change, negative = inhibition [9] -0.902% | Potency [4] > 46 µM | Potency [5] > 9.22 µM | Potency [6] | Potency [10] | Potency [15] | activity change, negative = inhibition [11] 11.5% [at 11.4 µM] | Potency [7]

Cc1ccc(-c2nc(-c3nccc4ccccc34)oc2-c2ccccc2)cc1
active: Potency [8] 2.51 µM
inactive: Potency [1] > 11.4 µM | activity, negative = inhibition [3] 24.1% | Potency [4] > 46 µM | Potency [5] > 9.22 µM | Potency [6] | Potency [10] | Potency [13]

CC(C)[C@H](Sc1nc(N)nc2nc[nH]c12)C(=O)O
inactive: Potency [1] > 11.4 µM | activity change, negative = inhibition [9] 9.06% | activity, negative = inhibition [3] 14.2% | Potency [4] > 46 µM | Potency [5] > 9.22 µM | Potency [6] | Potency [10]
active: Potency [8] 0.316 µM

NCCSCCC(=O)O
inactive: Potency [1] > 11.4 µM | Potency [8] | activity change, negative = inhibition [9] 11.4% | activity, negative = inhibition [3] 0.279% | Potency [4] > 46 µM | Potency [5] > 9.22 µM | Potency [6] | Potency [10]

C[C@]12CC[C@H]3c4ccc(O)cc4CC[C@@H]3[C@H]1CC[C@@H]2OC(=O)CCc1ccccc1
inactive: Potency [1] > 11.4 µM | activity change, negative = inhibition [8] -13.8% [at 2.29 µM] | activity change, negative = inhibition [9] -14.3% | activity, negative = inhibition [3] -1.42% | Potency [4] > 46 µM | Potency [5] > 9.22 µM | Potency [6] | Potency [10]
